An excerpt weighted towards active compounds, which were near 3% of everything screened.
PPC-1+TRAIL kill = kills PPC-1 cancer cells in the presence of TRAIL | cell killing (% activity), % at 4 µM or 5 µM | PPC-1 cells + TRAIL, ATPLite viability luminescence | 220,000 compounds, 0.41% hits;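 active = cell killing above 50% in the first pass at 4 µM, then a duplicate retest at 5 µM averaging 50% or more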
TRAIL sens C8 = caspase-8 TRAIL sensitization; NB7+C8 cells + TRAIL, ATPlite viability luminescence; inhibition (viability loss, TRAIL sensitization), % at 10 µM; 360,000 compounds, 1% hits; AID 624354;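 active = compounds causing at least 50% loss of cell viability in the single-dose screen, relative to plate controls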
SENP8 block-1 = inhibitors of human SENP8 protease; inhibition, % at 20 µM; recombinant SENP8, Nedd8 substrate fluorescence; 360,000 compounds, 0.64% hits; Q96LD8; in the data active = inhibition mostly above about 40%, no sharp cut-off; inactive = mostly below about 27%
SENP6 inh = SENP6 protease inhibition | inhibition, % at 10 µM | Q9GZR1 | Recombinant SENP6 catalytic domain, aminoluciferin luminescence | 330,000 compounds, 1.8% hits;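 active = inhibition above about 50% at the single tested dose, limit read from the data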
SENP7 inh = SENP7 protease inhibition; inhibition, % at 5 µM; recombinant SENP7, Z-RLRGG-aminoluciferin luminescence, 40 min; AID 434973; 330,000 compounds, 1.5% hits; Q9BQF6;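 active = inhibition above about 50% at the single test dose, limit read from the data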
Target sequence (Q9BQF6 706-1050 limits assumed): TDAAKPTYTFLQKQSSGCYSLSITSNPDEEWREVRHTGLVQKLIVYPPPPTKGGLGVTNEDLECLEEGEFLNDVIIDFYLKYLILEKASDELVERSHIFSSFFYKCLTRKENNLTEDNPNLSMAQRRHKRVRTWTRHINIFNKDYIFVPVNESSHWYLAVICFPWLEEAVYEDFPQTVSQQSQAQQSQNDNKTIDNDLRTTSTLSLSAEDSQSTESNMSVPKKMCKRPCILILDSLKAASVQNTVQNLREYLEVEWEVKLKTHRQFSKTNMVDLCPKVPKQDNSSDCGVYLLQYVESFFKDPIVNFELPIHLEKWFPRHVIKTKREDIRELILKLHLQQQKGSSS
SENP8 block-2 = inhibitors of human SENP8 protease; Q96LD8; purified SENP8, Z-RLRGG-aminoluciferin cleavage, luminescence; inhibition, % at 10 µM; 330,000 compounds, 1.2% hits; AID 2540; in the data active = inhibition above about 50%
SENP8 confirm = confirmation of human SENP8 protease inhibitors | AID 488912 | inhibition, % at 12.5 µM | shares compounds with SENP7 inh | 6,200 compounds, 40% hits | Recombinant SENP8, Z-RLRGG-aminoluciferin luminescence, 60 min;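 active = mean inhibition across replicates above about 50%, limit read from the data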
SENP6 conf = human SENP6 inhibition, confirmed; 6,200 compounds, 58% hits; shares compounds with SENP7 inh; recombinant SENP6, Z-RLRGG-aminoluciferin luminescence; AID 488915; inhibition, % at 12.5 µM
SENP7 confirm = human SENP7 inhibition, confirmed | inhibition, % at 12.5 µM | 6,200 compounds, 69% hits | recombinant SENP7, Z-RLRGG-aminoluciferin luminescence, 40 min | shares compounds with SENP7 inh
Casp3 select = selectivity test for SENP inhibitors: human caspase-3 inhibition; inhibition, % at 12.5 µM; purified caspase-3, Z-DEVD-aminoluciferin luminescence, 60 min; shares compounds with SENP7 inh; 6,200 compounds, 60% hits;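 active = mean inhibition above about 50%, limit read from the data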
Target sequence (P42574 28-227 limits assumed): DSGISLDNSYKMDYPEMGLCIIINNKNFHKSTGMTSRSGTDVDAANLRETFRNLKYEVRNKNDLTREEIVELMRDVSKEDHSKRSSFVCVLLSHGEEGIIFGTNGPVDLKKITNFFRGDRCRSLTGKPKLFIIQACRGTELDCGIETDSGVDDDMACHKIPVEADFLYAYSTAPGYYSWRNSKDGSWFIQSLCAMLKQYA
Luc interf = counter-screen for SENP inhibitors: luminescence interference | shares compounds with SENP7 inh | Pre-incubated SENP8/Z-RLRGG-aminoluciferin, luciferase luminescence interference | inhibition, % at 12.5 µM | 6,200 compounds, 39% hits;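 active = mean inhibition above about 50% when retested at one dose, limit read from the data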
Large screens that a line does not name were inactive (follow-up assays come after a bar, where shown).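 Rule for the calls, unless noted: active = mean inhibition above about 50% in the one-dose retest (limit read from the data); inactive = the rest.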

Cc1cc(N)n(-c2ccc(C)c(C)c2)n1	none
Nc1c2c(nc3sc4c(c13)CCCCC4)CCCCC2	TRAIL sens C8 65, SENP6 inh 73, SENP7 inh 74, SENP8 block-2 57 | SENP8 confirm inactive | SENP6 conf inactive | SENP7 confirm inactive | Casp3 select inactive | Luc interf inactive
O=C(O)c1cccc(COc2ccc(CO)cc2Cl)c1	TRAIL sens C8 66.8, SENP6 inh 97.1, SENP7 inh 100.1, SENP8 block-2 96.3 | SENP8 confirm 97.5 | SENP6 conf 100.5 | SENP7 confirm 103.6 | Casp3 select 98.4 | Luc interf 98.8
CC(=O)N1CC(C(=O)Nc2ccc3c(c2)OCO3)Oc2ccccc21 (centres undefined)	none (no result: PPC-1+TRAIL kill)
CCOc1cccc(C(=O)Nc2ccc3c(c2)OCCO3)c1	TRAIL sens C8 59.2, SENP6 inh 69.1, SENP7 inh 64.6 (no result: PPC-1+TRAIL kill) | SENP8 confirm 66.2 | SENP6 conf 63.1 | SENP7 confirm 89.2 | Casp3 select 77.0 | Luc interf 69.0
Cc1nnc(C)c2c(C)n(-c3ccc4ncccc4c3)c(C)c12	none
O=C(NC(C(=O)O)c1ccccc1)c1ccccc1 (centres undefined)	none (no result: SENP6 inh, SENP7 inh, SENP8 block-2)
CC(C)(C)NC(=O)CSc1nnc(NC(=O)c2ccccc2Cl)s1	none
Cc1ccccc1CN1CCN(CC(=O)NC(C)c2ccccc2)CC1 (centres undefined)	none (no result: PPC-1+TRAIL kill)
O=C(O)c1ccc(N/N=C/c2ccc(OC(=O)c3cccc(Cl)c3)cc2)cc1	SENP8 block-2 79.7 | SENP8 confirm inactive | SENP6 conf inactive | SENP7 confirm inactive | Casp3 select inactive | Luc interf inactive
CCN(C(=O)CSc1nnc(-c2cccc(Cl)c2)n1N)c1c(N)n(Cc2ccccc2)c(=O)[nH]c1=O	none (no result: PPC-1+TRAIL kill, SENP6 inh, SENP7 inh, SENP8 block-2)
Oc1c(Cl)cc(CN2CCOCC2)c2cccnc12	none (no result: PPC-1+TRAIL kill)
O=C(O)c1cccc(NC(=O)c2ccc3c(c2)C(=O)N(C2CCCCC2)C3=O)c1	SENP6 inh 94.7, SENP7 inh 97.2, SENP8 block-2 93.0 (no result: PPC-1+TRAIL kill) | SENP8 confirm 83.4 | SENP6 conf 81.0 | SENP7 confirm 100.2 | Casp3 select 61.7 | Luc interf inactive
CCn1cc(C(=O)N2CCCC(CO)(Cc3ccccc3C)C2)cn1 (centres undefined)	none (no result: PPC-1+TRAIL kill)
CN(C)C(CNC(=S)Nc1ccccc1Cl)c1cccnc1 (centres undefined)	none
CC(CCc1ccccc1)NC(=O)C(Cc1ccccc1)NS(=O)(=O)c1cccs1 (centres undefined)	SENP7 inh 80 | SENP8 confirm inactive | SENP6 conf inactive | SENP7 confirm inactive | Casp3 select inactive | Luc interf inactive
Fc1cccc(-c2cc3nc(-c4ccccc4)cc(N4CCC5(CC4)OCCO5)n3n2)c1	none
N#C/C(=C(/O)c1ccco1)c1nc2ccccc2s1	SENP6 inh 90.0, SENP7 inh 56.7, SENP8 block-2 81.4 | SENP8 confirm 90.7 | SENP6 conf 90.7 | SENP7 confirm 99.7 | Casp3 select 91.0 | Luc interf 74.4
Cc1ccccc1-n1c(C)nnc1SCC(=O)N(C)C1CCS(=O)(=O)C1 (centres undefined)	none
CCCCN1C(=O)/C(=C/C=C2\Oc3ccccc3N2CC)SC1=S	none (no result: SENP6 inh, SENP7 inh, SENP8 block-2)
CCOC(=O)CSc1nc2ccc(C)cc2cc1C#N	none
COc1ccc(/C=C2/SC(=S)N(CCCC(=O)N3CCN(C)CC3)C2=O)cc1	SENP6 inh 65, SENP7 inh 69, SENP8 block-2 54 (no result: PPC-1+TRAIL kill) | SENP8 confirm 58 | SENP6 conf 60 | SENP7 confirm 86 | Casp3 select 67 | Luc interf 69
O=[N+]([O-])c1cc(CN2CCOCC2)c2cccnc2c1O	none (no result: TRAIL sens C8, SENP8 block-1, SENP6 inh, SENP7 inh, SENP8 block-2)
COc1cccc(OC)c1NC(=O)CN1CCN(C)CC1	none (no result: PPC-1+TRAIL kill)
COc1c(Cl)cc(C(=O)Nc2ccccc2C(=O)O)cc1Cl	SENP6 inh 76.1, SENP8 block-2 69.3 | SENP8 confirm 81.4 | SENP6 conf 79.1 | SENP7 confirm 86.5 | Casp3 select inactive | Luc interf 83.7
Cc1c(C)c2cc(Cl)c(OCC(=O)NC3CC(C)(C)NC(C)(C)C3)cc2oc1=O	none (no result: PPC-1+TRAIL kill)
CC(C)(C)c1cc[n+](C2=C([O-])c3ccccc3C(=O)/C2=N\S(=O)(=O)c2cccs2)cc1	TRAIL sens C8 54, SENP8 block-1 106, SENP6 inh 66, SENP8 block-2 51 | SENP8 confirm 51 | SENP6 conf 75 | SENP7 confirm inactive | Casp3 select inactive | Luc interf inactive
Cc1cc(NC(=O)CCSc2ccccc2)no1	none
CC(C)c1ccc(C(=O)Nc2cccnc2)cc1	TRAIL sens C8 49.1, SENP6 inh 72.9, SENP7 inh 70.7 (no result: PPC-1+TRAIL kill) | SENP8 confirm 62.5 | SENP6 conf 57.8 | SENP7 confirm 88.4 | Casp3 select 79.1 | Luc interf inactive
O=C(Nc1ncc([N+](=O)[O-])s1)c1ccccc1Br	SENP6 inh 89.6, SENP7 inh 76.3, SENP8 block-2 86.3 (no result: PPC-1+TRAIL kill) | SENP8 confirm 91.1 | SENP6 conf 89.9 | SENP7 confirm 100.2 | Casp3 select 93.6 | Luc interf 70.9
COc1cccc(-c2nc(N3CCN(C)CC3)c3ccccc3n2)c1O	none
O=C(COC(=O)c1ccccc1SCC(=O)NC1CCS(=O)(=O)C1)NC1CCS(=O)(=O)C1 (centres undefined)	none
Cc1ccc2c(c1)C(N1CCCC1=O)CC(c1ccco1)N2 (centres undefined)	TRAIL sens C8 48, SENP6 inh 94, SENP8 block-2 95 | SENP8 confirm inactive | SENP6 conf 82 | SENP7 confirm 100 | Casp3 select 95 | Luc interf inactive
c1ccc(-c2nnc(-c3ccccc3)o2)cc1	SENP6 inh 87.2, SENP7 inh 91.5, SENP8 block-2 78.9 | SENP8 confirm 72.5 | SENP6 conf 82.4 | SENP7 confirm 96.0 | Casp3 select 87.8 | Luc interf 66.4
CS(=O)(=O)Nc1ccc(C(=O)Nc2ccc3ccccc3c2)cc1	SENP7 inh 57.8 (no result: PPC-1+TRAIL kill) | SENP8 confirm inactive | SENP6 conf inactive | SENP7 confirm 65.2 | Casp3 select inactive | Luc interf inactive
Nc1ccccc1C#Cc1ccc([N+](=O)[O-])cc1	SENP6 inh 62 (no result: PPC-1+TRAIL kill) | SENP8 confirm inactive | SENP6 conf inactive | SENP7 confirm 81 | Casp3 select inactive | Luc interf inactive
O=C(O)c1cccc(C(=O)Nc2cccc(NC(=O)C3CCCO3)c2)c1 (centres undefined)	SENP6 inh 57 | SENP8 confirm 74 | SENP6 conf 71 | SENP7 confirm 91 | Casp3 select 67 | Luc interf inactive

Assay outcomes: PubChem BioAssay, Sanford-Burnham Center for Chemical Genomics
